Compound activity: PubChem BioAssay, National Center for Advancing Translational Sciences (NCATS)
The list is not random: actives were taken first. Their share in the collection is about 2.4%.
GLP-1R agonist: GLP-1 receptor (human) agonism. HEK293 GLP-1R CRE-luciferase, luminescence, 4-6 h; cells express a hypersensitive GLP-1R form. AID 624172. P43220. hit rate 0.007% among 380,000. Potency, µM (series often up to 45.6 µM), inactives show top-dose activation, usual class: activators; note: potency is the fitted concentration of half-maximal effect; % of control where 0% means no effect
TRHR PAM: TRH receptor (human) allosteric enhancement | hit rate 0.66% among 360,000 | enhancement, % at 2 µM | P34981 | TRHR cells, fluo-8 calcium fluorescence, EC20 TRH enhancement | AID 493056; in the data active = enhancement above about 30%; note: 0% is about no effect
Target sequence (P34981 whole entry, looked up): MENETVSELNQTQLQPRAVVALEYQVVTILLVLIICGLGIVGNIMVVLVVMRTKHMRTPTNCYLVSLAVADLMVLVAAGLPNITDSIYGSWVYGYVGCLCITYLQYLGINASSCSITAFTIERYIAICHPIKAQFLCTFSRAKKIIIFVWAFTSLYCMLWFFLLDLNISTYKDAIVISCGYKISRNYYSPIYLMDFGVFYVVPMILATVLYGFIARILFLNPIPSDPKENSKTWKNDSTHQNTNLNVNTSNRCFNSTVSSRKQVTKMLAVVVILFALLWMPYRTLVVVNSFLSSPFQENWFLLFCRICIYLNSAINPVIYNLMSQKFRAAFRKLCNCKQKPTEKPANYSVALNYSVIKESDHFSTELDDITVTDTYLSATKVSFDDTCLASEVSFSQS
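TRHR-expressing cells loaded with fluo-8 calcium dye were read kinetically (ex 480/em 530) during compound addition, then stimulated with an EC20 of TRH (10 nM final). Enhancement of the Gq-mediated intracellular calcium response was scored.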
PTHR1 agonist: activates the human parathyroid hormone receptor PTHR1; HEK293 GP2 PTHR1 cells, GloSensor cAMP luminescence, 1 h; Q03431; Potency, µM (top dose mostly 115 µM), without a hit: top-dose activation, usual class: activators; hit rate 0.075% among 410,000; note: potency is the fitted concentration of half-maximal effect; nearly all actives have a fitted effect of over 55% in size
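HEK-293-derived GP2 cells expressing PTHR1 and a GloSensor cAMP reporter, 3,000/well, plated overnight, given luciferin plus IBMX (each 0.5 mM as added) for 1 h at 37 °C, then compound for 1 h at 37 °C. Luminescence was read after 15 min at room temperature.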
GLP1R cytotox: cytotoxicity counter-screen for GLP-1 receptor inverse agonists. HEK293 cAMP-luciferase reporter cells, luminescence, 24 h. AID 624418. Potency, µM (top dose mostly 38.3 µM), inactives show at the highest dose activity change, negative = inhibition, usual class: inhibitors. hit rate 0.13% among 410,000;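 note: loss of luciferase light is scored as toxicity; potency is the fitted concentration of half-maximal effect; % is set by controls: 0 for no effect and ±100 for the full control effect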
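Luminescence readout: signal drop marks cytotoxicity. Plated cells grew 12 h at 37 °C, 5% CO2, received 23 nL compound for 24 h, then got luciferase reagent, read after 12 min at RT.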
GLP1R inv ag: acts as inverse agonist at human GLP-1 receptor; Potency, µM (top dose mostly 38.3 µM), inactives show at the highest dose activity change, negative = inhibition, usual class: inhibitors; HEK293 GLP-1R CRE-luciferase, luminescence, 24 h; GLP-1R form is constitutively active; hit rate 1.6% among 410,000; P43220; AID 624417; note: potency is the fitted concentration of half-maximal effect; % is set by controls: 0 for no effect and ±100 for the full control effect; nearly all actives have a fitted effect of over 55% in size
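Seeding at 200 cells/uL, 12 h culture, 24 hr compound treatment, then luciferase reagent and a luminescence read; cells are HEK293 stably expressing a constitutively active GLP-1R plus cAMP-responsive luciferase.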
TRHR agonist: TRH receptor (human) agonism | activation, % at 2 µM | hit rate 0.18% among 360,000 | TRHR cells, calcium flux fluo-8, FDSS agonist mode | P34981 | AID 493084; in the data active = activation above about 30%; note: 0% is about no effect
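Steps: seed TRHR cells overnight; add fluo-8 no-wash Ca dye, RT 30 min–1.5 h; record 10 s baseline; pin-transfer compounds; monitor fluorescence 1 cycle/s for the agonist window. Calcium increases flag candidate agonists.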
Active calls of the source: *; i = inactive; ? = inconclusive; . = not tested or not shown; [ ] = another dose, or the depositor's remark. Unless noted, calls come from the whole dose curve; as a rule, active = well fitted curve in the direction sought with a large enough effect; inconclusive = small, poorly fitted or top-dose-only effect, or another doubt; inactive = no such curve, though single readings can be large; an effect the other way counts as inactive or inconclusive.

SMILES	GLP-1R agonist	TRHR PAM	PTHR1 agonist	GLP1R cytotox	GLP1R inv ag	TRHR agonist
C[C@H]1CN([C@@H](C)CO)C(=O)CCCn2nncc2CO[C@H]1CN(C)C(=O)Oc1ccc2ccccc2c1	-5.6%	.	-38.5%	9.7%	11.1%	.
CN(C)CCN(C(=O)COc1ccc(Cl)cc1)c1nc2cc3c(cc2s1)OCO3	6.9%	-3.8	-60.8%	18.7%	-0.5%	0.9
OC(c1ccc(F)cc1)(c1ccc(F)cc1)[C@@H]1CCCN1	8.4%	0.4	-6.3%[57.5 µM]	-2.7%	?	0.1
C[C@H]1CN([C@@H](C)CO)C(=O)c2cccc(NC(=O)Nc3ccc(C(F)(F)F)cc3)c2O[C@@H]1CN(C)C(=O)Nc1ccc(F)cc1	-9.5%	.	-62.4%	?	11.2µM*	.
COc1ccc(OC)c(NC(=O)c2nc(S(=O)(=O)Cc3ccc(F)cc3)ncc2Cl)c1	.	-3.6	i	?	?	-0.9
N#CC(C#N)=NNc1ccc([N+](=O)[O-])cc1	-10.4%	-1.5	-0.9%	?	2.24µM*	0.2
COc1cccc(-c2ccc3c(N)c(C(=O)Nc4cc(C(F)(F)F)ccc4OC)sc3n2)c1	0.1%	-0.5	i	34.7%	37.5%	-0.9
CCOC(=O)c1ccc(NC(=O)CSc2ccc(-c3cccnc3)nn2)cc1	6.1%	1.9	-45.5%	-7.2%	0.3%	-0.7
CCOC(=O)c1cc(CC)sc1/N=C/C1C(=O)NC(=S)NC1=O	3.0%	33.0*	i	0.4%	1.9%	-0.1
Cc1[nH]c2ccccc2c1CN1CCCCC1	4.0%	.	22.0%	4.8%	23.4%	.
Cc1ccc(N2C(=O)/C(=C/N3CCN(C(=O)c4ccco4)CC3)C(=O)NC2=S)cc1C	-2.5%	-1.1	i	-23.6%	-9.3%	1.1
Cc1cccc(Cn2c(SCc3ccc(C(=O)NC4CCCCC4)cc3)nc3cccnc32)c1	.	-3.8	-21.2%	-23.4%	?	0.7
NCCc1ccc(S(N)(=O)=O)cc1	-2.7%	39.8*	-15.2%	16.1%	-9.8%	0.4
CCN1CCN(Cc2c(O)ccc3c2O/C(=C\C=C\c2ccccc2OC)C3=O)CC1	25.5%	-4.6	i	170.8%	-2.8%	32.7*
c1ccc(N2CCN(c3nc(NCc4ccco4)c4ccccc4n3)CC2)cc1	-4.4%	3.0	-31.8%[57.5 µM]	?	7.08µM*	0.3
Cc1ccc(-n2c(C)cc(/C=N/NC(N)=S)c2C)cc1	-16.3%	-2.0	-6.4%	?	?	-3.6
COC(=O)c1ccc(CC(C(=O)c2ccccc2)N(C)C)cc1 (stereo unspecified)	15.2%	-5.9	i	-3.8%	-1.0%	-1.5
C[C@@H]1CN([C@@H](C)CO)C(=O)CCCn2nncc2CO[C@H]1CN(C)C(=O)Oc1ccc2ccccc2c1	-6.6%	.	-17.6%	2.1%	19.1%	.
O=P(N1CCCCC1)(N1CCCCC1)C(Cl)(Cl)Cl	-3.2%	-0.2	i	-7.2%	-11.7%	0.4
CCOC(=O)[C@]12Cc3c(cc(OC)c(OC)c3OC)[C@H]1N(C)C(=O)c1cc(OC)ccc12	-12.6%	.	-28.4%	-26.1%	?	.
CC[C@H]1CC2CN3CCc4c([nH]c5cc(OC)ccc45)[C@](C(=O)OC)(C2)[C@H]13	5.2%	.	i	2.0%	?	.
c1ccc2c(c1)[IH]c1ccccc1-2	-10.9%	.	-12.0%	?	4.47µM*	.
CCN[C@@H](C)Cc1cccc(C(F)(F)F)c1	2.9%	.	-19.1%	-3.9%	4.9%	.
CC(C)(C)OC(=O)[C@H](Cc1ccccc1)NC(=O)c1nc[nH]c1C(=O)NC1CCN(C(=O)OC(C)(C)C)CC1	-3.8%	-8.4	-48.9%	?	10µM*	1.7
CCOc1cccc(CNCCc2c(C)[nH]c3ccc(OC(F)(F)F)cc23)c1O	-5.8%	3.0	-40.9%	?	5.01µM*	-2.3
SMILES	GLP-1R agonist	TRHR PAM	PTHR1 agonist	GLP1R cytotox	GLP1R inv ag	TRHR agonist
Nc1ccc2c(c1)Cc1cc([N+](=O)[O-])ccc1-2	15.0%	4.8	-0.9%	17.3%	34.1%	43.7*
COc1ccc2[nH]cc(CCN=C(N)N)c2c1	-0.2%	35.8*	21.6%	3.3%	-6.2%	0.5
O=C(C1CCN(c2ncnc3c2nc2n3CCCCC2)CC1)N1CCN(c2cccc(Cl)c2)CC1	-1.8%	6.0	-45.1%	?	8.91µM*	-0.9
COc1cccc(/C=N/NC(N)=S)c1OCc1ccccc1Cl	9.6%	2.0	0.0%	?	11.2µM*	0.2
Cc1nc(Nc2ccc(F)cc2)[nH]c(=O)c1CCC(C)C	-12.7%	-0.5	-41.3%	?	7.94µM*	0.0
Nc1ccc2c(c1)C(=O)C(=O)c1ccccc1-2	-32.5%	12.8	-26.9%	3.55µM*	?	-1.1
N#Cc1ccc(Cn2cc(C=O)c3ccccc32)cc1	1.1%	1.8	-24.8%	-5.0%	7.08µM*	0.1
Cc1ccccc1CN1CCN(Cc2ccccc2)CC1	0.6%	4.1	44.7µM*	6.9%	-21.8%	-0.6
COc1ccc2[nH]cc(CCN(C(C)C)C(C)C)c2c1	2.2%[96 µM]	.	.	.	.	.
O=c1[nH]c(=O)n(C2CCCCCC2)c(O)c1C=NCc1ccc(F)cc1	-3.1%	4.5	-9.7%[57.5 µM]	-18.9%	10µM*	0.3
CCCCCCC[n+]1ccc(-c2cc[n+](CCCCCCC)cc2)cc1	0.6%	1.3	-21.7%	-10.2%	-26.5%	0.1
CC=C(CC)C1(CC)C(=O)NC(=S)NC1=O	2.2%	.	i	-13.8%	-11.0%	.
Cc1ccc(S(=O)(=O)N(C)C)cc1NC(=O)C(C)[N+]12CCN(CC1)CC2 (stereo unspecified)	11.7%	22.9	i	6.1%	4.8%	2.1
c1ccc(Nc2nc(NCC3CCCO3)c3ccccc3n2)cc1 (stereo unspecified)	-2.0%	7.0	-25.0%	?	8.91µM*	0.4
CCOc1ccc(N(CC)S(=O)(=O)c2ccc3c(c2)oc(=O)n3C)cc1	13.4%	18.7	-24.9%[57.5 µM]	?	0.0%	-0.4
CC(=O)Oc1ccc(-c2ccc(C(=O)Nc3cccc(S(=O)(=O)N4CCOCC4)c3)cc2)cc1	0.0%	-1.3	-51.1%	?	1.41µM*	1.5
CCN(CC)C(=O)[C@H]1CC(CC(=O)NC/C=C(\C)CCC=C(C)C)C(=O)N2CCc3c([nH]c4ccc(OC)cc34)[C@]12C (stereo partly specified)	-2.0%	.	-38.2%	?	?	.
